Assay results taken from PubChem BioAssay (NCATS).
Results filed as inconclusive are left out. Calls of active or inactive are those of the source. Calls follow the shape of the dose curve; as a rule, active = well fitted inhibition curve with a large enough effect; inconclusive = small, poorly fitted or top-dose-only effect; inactive = no such curve, though single readings can be large or run the other way.
Potency is read from the fitted curve at half-maximal effect.

Assay: qHTS Screen of the MIPE 4.0 Collection Against Ewings Sarcoma (TC71) (AID 1259253); also: nearly all actives have a fitted effect of over 40% in size
Conditions: TC71 Ewing sarcoma viability, CellTiter-Glo, 48 h; series mostly up to 45.8 µM
Text: There is a large unmet medical need for treatments for Ewing sarcoma, a pediatric sarcoma. We sought to identify compounds that inhibited Ewing sarcoma cells in vitro with the goal to then test promising drugs in two drug combinations in vitro to look for synergistic drug combinations. Promising combinations would then proceed to additional validation, including in vivo testing.
Using the NCATS developed oncology compound library called the Mechanism of Interrogation Plate (MIPE), four Ewing sarcoma cell lines were evaluated (TC32, TC71, RDES, EW8). Compounds, in a 12-point titration series, were incubated with cells for 48 hours and the read out was cell viability (CellTiter-Glo from Promega). These initial experiments were used to select appropriate concentrations of each single agent for subsequent two-drug matrix combinations such that the concentrations in the matrices would span both activity and non-activity.
Cells, in the log phase of growth, were seeded in 5 uL of RPMI plus 5% FBS, […] L-glutamine, 100 U/ml penicillin and 100 ug/ml streptomycin into 1536-well solid-bottom white tissue culture treated Greiner Bio One Plates (789173-F) using a MultiDrop Combi (Thermofisher Scientific) dispenser and a small sterile cassette. One column was media alone to be used as a :"no cells" control. The plates were then covered with sterilized stainless steel gasketed lids from Kalypsys. After allowing cells to attach for 4 hours, 23 nL of test compound or control (negative control DMSO and positive control 9.2 uM Bortezomib-final) were added from a 1536-well polypropylene compound source plate to each well using a 1536 head pin tool from Kalypsys. Cells were then incubated for 48 hours at 37C, 95% relative humidity and 5% CO2. After 48 hours, plates were removed from the incubator and 3 uL of CellTiter-Glo (Promega) was added using an Aurora Flying Reagent Dispenser Bioraptor. Plates were incubated at room temperature for 10 minutes prior to reading the luminescence on the Viewlux (PerkinElmer). The relative luciferase units are used to calculate the percent activity using the activity of DMSO in the cells and no cells columns for normalization of no inhibition and full inhibition respectively.
For `N[C@@H](Cc1ccc(N(CCCl)CCCl)cc1)C(=O)O`, the Potency was 9.35 µM (active). With `C#CCN(C)[C@H](C)Cc1ccccc1` the Potency was “inactive”. In the case of `C[C@@H]1[C@@H](C(=O)C[C@H]2O[C@@H]3O[C@]4(C)CC[C@@H]5[C@H](C)CC[C@@H]([C@H]2C)[C@@]35OO4)O[C@@H]2O[C@]3(C)CC[C@H]4[C@H](C)CC[C@@H]1[C@@]24OO3`, the Potency was 4.69 µM (active). For `COC[C@@H](NC(C)=O)C(=O)NCc1ccccc1`, the Potency was “inactive”. In the case of `Cc1cc(SCc2sc(-c3ccc(C(F)(F)F)c(F)c3)nc2C)ccc1OCC(=O)O`, the Potency was 23.5 µM (active). In the case of `Cn1cc(C2=C(c3cn(C4CCN(Cc5ccccn5)CC4)c4ccccc34)C(=O)NC2=O)c2ccccc21`, the Potency was 6.62 µM (active). For `C[C@@H]1[C@@H](CC(C[C@H]2O[C@@H]3O[C@]4(C)CC[C@@H]5[C@H](C)CC[C@@H]([C@H]2C)[C@@]35OO4)C[S+](=O)([O-])c2ccc(COC(=O)N(C)C)cc2)O[C@@H]2O[C@]3(C)CC[C@H]4[C@H](C)CC[C@@H]1[C@@]24OO3` (stereo partly drawn), the Potency was 0.332 µM (active). In the case of `CN(C)[C@@H]1C(=O)C(C(N)=O)=C(O)[C@@]2(O)C(=O)C3=C(O)c4c(O)cccc4[C@@](C)(O)[C@H]3C[C@@H]12`, the Potency was 3.72 µM (active). In the case of `O=c1[nH]c2ccccc2n1CCCN1CCC(n2c(=O)[nH]c3cc(Cl)ccc32)CC1`, the Potency was “inactive”. For `Fc1ccc(C(OCCN2CCN(CCCc3ccccc3)CC2)c2ccc(F)cc2)cc1`, the Potency was 18.7 µM (active). With `CN(C)CCN(C)CCc1ccc(Cl)c(Cl)c1` the Potency was “inactive”. With `Cc1sc2c(c1C)C(c1ccc(Cl)cc1)=N[C@@H](CC(=O)OC(C)(C)C)c1nnc(C)n1-2` the Potency was 1.48 µM (active). In the case of `C=C(C)[C@H]1Cc2c(ccc3c2O[C@@H]2COc4cc(OC)c(OC)cc4[C@@H]2C3=O)O1`, the Potency was 4.69 µM (active). For `CN1CCN(C(=O)O[C@H]2c3nccnc3C(=O)N2c2ccc(Cl)cn2)CC1`, the Potency was “inactive”. In the case of `COC1(CS(=O)c2ccccc2)CCN(CCc2c[nH]c3ccc(F)cc23)CC1` (stereo not drawn), the Potency was 5.9 µM (active). In the case of `CNCC(O)c1ccc(O)cc1` (stereo not drawn), the Potency was “inactive”. In the case of `C[C@@H]1O[C@@H](O[C@H]2C[C@@H](O)[C@]3(CO)[C@H]4[C@H](O)C[C@]5(C)[C@@H](C6=CC(=O)OC6)CC[C@]5(O)[C@@H]4CC[C@]3(O)C2)[C@H](O)[C@H](O)[C@H]1O`, the Potency was 0.0418 µM (active). For `CC(O)(CS(=O)(=O)c1ccc(F)cc1)C(=O)Nc1ccc(C#N)c(C(F)(F)F)c1` (stereo not drawn), the Potency was 2.35 µM (active). For `Cc1cccc(C)c1NC(=O)CN1CCCC1=O`, the Potency was “inactive”. For `COc1ccc(C(=O)c2c(C)n(CCN3CCOCC3)c3ccccc23)cc1`, the Potency was “inactive”. For `COc1ccc(C(CN(C)C)C2(O)CCCCC2)cc1` (stereo not drawn), the Potency was “inactive”. For `CCCC(C)(COC(N)=O)COC(=O)NC(C)C` (stereo not drawn), the Potency was “inactive”. With `O=C1CC[C@@]2(O)[C@H]3Cc4ccc(O)c5c4[C@@]2(CCN3CC2CC2)[C@H]1O5` the Potency was “inactive”.
